S1P4 antag: blocks the human S1P4 receptor. inhibition, % at 4.98 µM. O95977. S1P4-expressing cells, antagonist mode, reporter read-out. 220,000 tested, 0.26% active. AID 1510; in the data active means inhibition above about 29%;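 further: 0% = wells stimulated with agonist and 100% = vehicle wells without agonist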
Target sequence (O95977 whole entry, looked up): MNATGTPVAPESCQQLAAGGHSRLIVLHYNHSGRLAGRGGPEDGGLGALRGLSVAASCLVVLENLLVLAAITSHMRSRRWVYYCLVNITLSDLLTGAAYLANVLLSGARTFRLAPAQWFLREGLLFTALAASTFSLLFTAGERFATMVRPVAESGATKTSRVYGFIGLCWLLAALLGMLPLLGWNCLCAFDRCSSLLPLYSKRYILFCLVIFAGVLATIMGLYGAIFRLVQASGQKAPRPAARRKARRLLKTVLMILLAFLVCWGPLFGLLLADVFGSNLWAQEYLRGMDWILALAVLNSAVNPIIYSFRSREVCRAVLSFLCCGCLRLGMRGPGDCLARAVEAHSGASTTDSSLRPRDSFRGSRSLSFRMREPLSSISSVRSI
HSF1 inh: HSF1 inhibition; NIH3T3-HGL HSE-luciferase, MG132-induced, luminescence 8 h; active compounds read low; activity change, negative = inhibition, % at 7.5 µM (by protocol); 300,000 tested, 0.77% active; AID 2098;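 active means more than half of replicate wells show activity change below -50%, luminescence cut by over half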;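 further: luciferase reports HSF-1 transcriptional activity via heat shock element; 0% = median of DMSO wells and -100% = zero luminescence signal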
S1P4 ag: agonists of human S1P4 receptor; O95977; AID 1509; activation, % at 4.98 µM; S1P4-expressing cell line, agonist reporter assay; 220,000 tested, 0.35% active; in the data active means activation above about 11%;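 further: 0% = DMSO vehicle and 100% = reference agonist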
HSF1 activator: increases HSF-1 driven luciferase reporter signal; NIH3T3-HGL HSF-1 luciferase reporter, MG132, 8 h; 100% = twice DMSO control signal; activation, % at 9 µM; 300,000 tested, 1.7% active; AID 504408;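 active means mean replicate activation of at least 50% with a set share of replicates each reaching 50%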;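 further: 0% = median of the neutral control wells and 100% = twice that signal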
S1P3 antag: S1P3 (human) receptor antagonism; Q99500; CHO S1P3 NFAT-BLA reporter, FRET fluorescence, antagonist mode; inhibition, % at 4.98 µM; 170,000 tested, 0.27% active; AID 485;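 active means inhibition above the plate cutoff, the mean inhibition of test wells on that plate plus 3 SD, cut at about 28% in these data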;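 further: cells challenged with S1P at its EC80 of 0.8 µM; blue over green emission ratio from cleaved BLA substrate after 4 h stimulation; 0% = S1P-stimulated wells and 100% = unstimulated DMSO-only wells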
Hsp70 activator: transcriptional activators of Hsp70. HeLa Hsp70 promoter luciferase reporter, luminescence; scaled: vehicle 0, proteasome-inhibitor control 100%. activation, % at 10 µM. 200,000 tested, 0.04% active;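 active means activation above the mean across all tested compounds plus 3 SD, cutoff set per campaign, cut at about 5.5% in these data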;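 further: 100% = MG132 at 30 µM as the positive control and 0% = DMSO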
* = called active by the depositor; / = not tested or not shown. Most compounds without a hit are left out; they make up all but 2.9% or so of the library.

SMILES	S1P4 antag	HSF1 inh	S1P4 ag	HSF1 activator	S1P3 antag	Hsp70 activator
COc1ccc(OCC(=O)N2CCN(c3cccc(Cl)c3)CC2)cc1	-2	-1	-1	-12	/	0
CCCCn1cnc2sc(-c3ccccc3)cc2c1=O	-7	32	1	56*	/	0
COc1cccc(NC(=O)CN2CCc3ccccc3C2)c1	/	-1	/	2	/	/
COCCNc1c([N+](=O)[O-])c(=O)n(-c2ccccc2)c2ccccc12	-3	21	1	69*	7	0
CCC1CCCCN1C(=O)COC(=O)CN(C)S(=O)(=O)c1ccc(NC(C)=O)cc1 (stereo not given)	/	-5	/	-19	/	/
COC(=O)c1c(C)[nH]c(C(=O)CC#N)c1C	-14	-1	-4	-14	0	0
CCOC(=O)/C(=C\c1ccc(Cl)cc1)c1nc2sc(C)c(C)c2c(=O)[nH]1	3	185	0	241*	4	0
CCOc1ccc(-c2nc(CSCC(=O)NCC3CCCO3)c(C)o2)cc1 (stereo not given)	/	-57*	/	-56	/	/
O=C(c1cc(COc2ccccc2)on1)N1CCCC(OCc2cccnc2)C1 (stereo not given)	/	-1	/	3	/	/
C(=N\Nc1ccccn1)/c1ccc2c(c1)OCCO2	-4	27	1	61*	3	0
Cc1cc(NC(=O)c2cccc(S(=O)(=O)Nc3cccc(C(=O)O)c3)c2)no1	/	-9	/	-13	/	/
CCc1cc2cc(C(=O)Nc3ccc(F)cc3)sc2s1	17	-3	0	9	/	0
COc1ccc(C(=O)NCCc2nnc(SCC(=O)Nc3ccccc3F)n2C)cc1	2	1	-1	-15	-11	0
Cc1ccc(C)c(CNC(=O)Nc2ccccc2)c1	/	26	/	57*	/	/
Cc1ccc(O)c(/C=N/NC(=O)CN2CCCC2)c1	/	-85*	/	-87	/	/
CC(C)[C@@H](N)C(=O)NCC1CCC(C(=O)N[C@@H](Cc2ccccc2)C(=O)O)CC1 (stereo not given in full)	/	-4	/	8	/	/
COc1ccc(C(=O)c2sc3nc(-c4ccccc4)ccc3c2N)cc1	-2	-3	0	19	3	0
CC(=O)/C(=C/c1ccc(N(C)C)cc1)C(=O)c1ccccc1	-3	42	-2	81*	-20	0
O=C(Cn1nc2ccccc2n1)N/N=C/c1cc([N+](=O)[O-])ccc1O	-11	-53*	0	-63	-14	0
COc1cccc(CNc2ccc(F)c(Cl)c2)c1O	2	61	1	75*	1	0
O=C(CNC(=O)c1ccc(F)cc1)N/N=C/c1cc(Br)ccc1OC(=O)/C=C/c1ccco1	-16	7	0	13	-6	/
N#Cc1ccc(C(=O)OCC(=O)Nc2ccc(N3CCOCC3)cc2)cc1	-17	-3	2	-3	-13	0
CC(C)c1ccc(NC(=O)Nc2cc3sccc3n2C)cc1	-9	-77*	-3	-82	/	0
NS(=O)(=O)c1cccnc1Nc1c(Cl)cccc1Cl	-2	0	1	4	/	0
COc1cccc(C(=O)Nc2ccc3c(C)cc(=O)oc3c2)c1	/	62	/	108*	/	/
SMILES	S1P4 antag	HSF1 inh	S1P4 ag	HSF1 activator	S1P3 antag	Hsp70 activator
CSCCC(NS(=O)(=O)c1cccs1)C(=O)NCc1ccccc1 (stereo not given)	11	-52*	4	-57	-2	0
S=C(c1ccc(-c2ccc(Cl)cc2)o1)N1CCCCC1	0	62	-1	101*	/	0
O=C(CCl)Nc1cc(-c2ccccc2)nn1-c1ccccc1	7	27	-1	48	/	0
O=C(Nc1ccccc1)c1cnc2ccccc2n1	-1	8	-3	5	0	0
CC(Oc1ccc(F)cc1Br)c1nc2ccccc2c(=O)[nH]1 (stereo not given)	/	25	/	65*	/	/
COc1ccc(N2C(=O)C(C)(C)C2c2c(O)ccc3ccccc23)cc1 (stereo not given)	/	-73*	/	-79	/	/
CCOc1cc(N2CCOCC2)c(OCC)cc1NC(=O)CN1CCC(Cc2ccccc2)CC1	-12	11	1	15	4	0
Cc1[nH]n2c(=O)cc(C(C)C)nc2c1-c1ccccc1	-1	-6	1	6	-18	0
COc1ccc2c(c1)CCc1c(C(=O)N3CCOCC3)noc1-2	9	4	0	11	29	0
Clc1ccc(-c2nc3ccccn3c2CN2CCCCC2)cc1	8	24	0	52*	18	0
Cc1ccc(SCn2nnc3ccccc3c2=O)c(C)c1	0	37	1	66*	-4	0
Nc1c(Cl)cc(-c2[nH]c3cc(C(=O)NCCO)ccc3c(=O)c2O)cc1Cl	/	6	/	-4	/	/
CCOc1ccccc1NC(=O)CN1CCC(NC(=O)Nc2ccccc2)CC1	/	5	/	-20	/	/
COc1cc(/C=N/NC(=S)NC2CC3CCC2C3)ccc1O (stereo not given)	11	36	1	57*	-4	/
O=C(Nc1ccccc1C(=O)N1CCCCC1)c1ccc(Cl)cc1Cl	/	2	/	-1	/	/
COc1cccc(C(=O)Nc2sc(C(C)C)cc2C(N)=O)c1OC	-11	-79*	0	-84	13	/
CSc1ccccc1C(=O)C1CCCN(C(=O)CCc2cccnc2)C1 (stereo not given)	-14	/	1	/	-6	0
COc1ccc(CN2CCC(C(=O)Nc3ccc(Oc4cccnc4)cc3)CC2)c(C)c1C	/	-83*	/	-88	/	/
O=C(O)c1cc2nc3c(c(C(F)(F)F)n2n1)CCCC3	-11	4	3	-1	15	0
CCSc1nc2ccccc2n1C(=O)/C=C/c1ccc(OC)c(OC)c1	-19	33	2	82*	-2	0
CC(=O)c1cccc(-n2nnnc2SCC(=O)Nc2cc(C)on2)c1	/	-2	/	4	/	/
Cc1ccc(Cl)cc1N(C)C(=O)Cn1ncc2c([nH]c3ccccc32)c1=O	/	-3	/	-1	/	/
CC(C)C(c1nnnn1Cc1ccccc1)N(Cc1ccco1)Cc1cccs1 (stereo not given)	-4	-3	-1	-4	49	0
Cc1cccc(-n2cc(-c3ccc([N+](=O)[O-])cc3)[nH]c2=S)c1	-8	28	-1	71*	-2	0
CCN(CCN(C)C)C(=O)C1CCN(S(=O)(=O)c2c(C)noc2/C=C/c2ccccc2F)CC1	/	0	/	31	/	/
SMILES	S1P4 antag	HSF1 inh	S1P4 ag	HSF1 activator	S1P3 antag	Hsp70 activator
C=CCSc1nnc(NC(=O)CN2C(=O)NC3(CCCC3)C2=O)s1	/	-3	/	-6	/	/
CCNC(=O)c1ccc2c(c1)S(=O)(=O)c1ccccc1C2=O	5	-3	0	-2	85*	0
Brc1ccc(-c2nnc(Cc3ccccc3)o2)cc1	1	34	1	56*	12	/
COC(=O)c1cc(OC)c(OC)cc1NC(=S)N1CCOCC1	/	-3	/	13	/	/
Cc1cc(C)cc(COn2ccnc2)c1	14	11	-1	37	/	0
Fc1ccc(N2CCN(C(=S)NCc3ccco3)CC2)cc1	12	17	-1	11	-11	0
COc1ccc(NC(=O)c2cc3ccccc3o2)cc1	-3	33	2	55*	0	0
Cc1cc(C)nc(Sc2nc(Cl)nc(N(c3ccccc3)c3ccccc3)n2)n1	-10	20	-3	54*	/	0

Compound activity deposited in PubChem BioAssay by several laboratories.
